# A selection: hits, their analogues and other compounds. The true share with any hit is near 6%.
# D1 antagonist – Antagonist of Human D 1 Dopamine Receptor: qHTS; D(1A) dopamine receptor (Homo sapiens), P21728; 3.2% of 360,000 active; activity change, negative = inhibition, % at 10 µM; HEK293 TREx D1 cells, calcium flux, dopamine EC80; stronger effect = lower value; in the data active = activity change below about -30%
#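 Compound effects on dopamine-evoked calcium signalling were measured in tetracycline-induced HEK293 Trex D1 cells. Dopamine at EC80 followed a 180 s compound pre-read, and fluorescence was tracked kinetically for 180 s more.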
# D1 ag – Allosteric Agonists of the Human D1 Dopamine Receptor: qHTS; HEK293 T-REx D1 cells, calcium flux, agonist mode; activation, % at 2 µM; 1% of 360,000 active; AID 504660, 2011; in the data active = activation above about 30%
#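 Inducible HEK293 T-REx D1 cells, force-coupled to calcium signalling, were plated at 4000 cells/well with tetracycline and held overnight at 30 C. After no-wash calcium dye loading, compound-evoked calcium rise over 180 s flagged agonists.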
# D1 potentiator – Potentiators of Human D1 Dopamine Receptor: qHTS; potentiation, % at 10 µM; HEK293 TREx D1 cells, calcium flux, dopamine EC20 potentiation; D(1A) dopamine receptor (Homo sapiens), P21728; 0.036% of 360,000 active; in the data active = potentiation above about 30%
# D3 ag – qHTS of D3 Dopamine Receptor Agonist: qHTS | D(3) dopamine receptor (Homo sapiens), P35462 | D3R DiscoveRx beta-arrestin cells, luminescence, 90 min | max activation, % | 0.58% of 410,000 active; in the data active = max activation above about 30%
# Target sequence (P35462 whole entry, looked up): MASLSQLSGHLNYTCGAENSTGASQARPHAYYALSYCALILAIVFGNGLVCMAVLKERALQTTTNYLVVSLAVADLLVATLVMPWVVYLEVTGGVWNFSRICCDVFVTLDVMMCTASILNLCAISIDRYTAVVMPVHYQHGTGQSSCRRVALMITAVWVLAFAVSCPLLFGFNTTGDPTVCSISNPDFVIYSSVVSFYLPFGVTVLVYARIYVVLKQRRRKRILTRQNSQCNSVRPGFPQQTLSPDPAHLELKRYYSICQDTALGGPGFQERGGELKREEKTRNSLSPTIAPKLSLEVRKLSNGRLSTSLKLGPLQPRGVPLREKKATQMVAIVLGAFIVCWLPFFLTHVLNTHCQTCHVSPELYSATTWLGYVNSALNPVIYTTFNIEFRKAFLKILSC
#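 Agonist mode: compounds and dopamine controls were applied to plated cells for 90 min at 37 degrees C after an overnight attachment at 1500 cells/well. Luminescent read-out followed 30 - 60 minutes at room temperature with DiscoveRx detection reagent.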
# DRD3 antagonist – qHTS of D3 Dopamine Receptor Antagonist: qHTS | D(3) dopamine receptor (Homo sapiens), P35462 | D3R cells, DiscoveRx beta-arrestin luminescence, antagonist mode; stronger effect = lower value | max response, negative = inhibition, % | 2.5% of 360,000 active | AID 652054, 2013; in the data active = max response below about -50%; inconclusive = no clear call, values can overlap the other calls
#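 Cells plated overnight at 1500 cells/well, then exposed to library compounds with dopamine controls for 90 minutes at 37 degrees C. DiscoveRx reagent added for 30–60 minutes at room temperature; luminescence read, quantitative HTS format.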
# Numbers stand for hits; i = inactive; ? = inconclusive; nt = no result shown.
SMILES,D1 antagonist,D1 ag,D1 potentiator,D3 ag,DRD3 antagonist
C=CCNc1nc(N)c(C(=C(C#N)C#N)c2ccc(Br)cc2)s1,-32,i,i,i,i
Cc1nn2c(C)c(C(=O)N3CCN(c4ccccc4)CC3)cnc2c1-c1ccccc1,i,i,i,i,nt
O=C(NCCc1csc(-c2ccccc2)n1)c1ccco1,-30,i,i,i,i
CCOc1ccc(NC(=O)c2ccncc2)cc1,i,i,i,i,i
COc1cccc(CNc2nc3ccccc3n2C)c1O,i,i,i,i,-57
COc1ccccc1NS(=O)(=O)c1cc([N+](=O)[O-])ccc1N/N=C/c1c[nH]c2ccccc12,i,61,i,i,-88
COc1ccc(S(=O)(=O)N(Cc2nc(-c3ccc(C)cc3)no2)C2CCCCC2)cc1,i,i,i,i,nt
O=C(Nc1ccc(OC(F)F)c(Cl)c1)Nc1ccc2c(c1)OCO2,-36,i,i,i,i
O=C(COC(=O)c1ccccc1F)Nc1cccnc1Cl,i,i,i,39,i
COC(=O)c1ccc(OCC(O)CN2CCN(C(=O)c3ccco3)CC2)cc1 (configuration not stated),i,i,i,i,i
CC(=O)N1CCCN(Cc2nc(C3(c4ccc(C)cc4)CCCC3)no2)CC1,i,i,i,i,i
COC(=O)c1cc(OC)c(OC)c(OC)c1NC(=O)c1ccc(S(=O)(=O)N(C)C)cc1,i,i,i,i,-88.2
COc1cccc(CNC(=O)Cn2c(=O)oc3cc(S(=O)(=O)N4CCCCCC4)ccc32)c1,i,i,i,i,nt
O=C(C1CCCO1)N1N=C(c2ccc(Br)cc2)CC1c1ccco1 (configuration not stated),-71.4,i,i,i,i
Cc1cc(=O)oc2cc(OC(C)C(=O)Nc3nccs3)ccc12 (configuration not stated),-37.0,i,i,i,i
CCOC(=O)c1oc2ccc(S(=O)(=O)n3nc(-c4ccc(Br)cc4)cc3N)cc2c1C,i,i,i,i,nt
Cc1ccccc1NC(=O)CSc1ccc(-c2ccco2)nn1,-70.7,i,i,i,i
C=CCn1c(=S)[nH]c2cc(C(=O)Nc3ccc(F)cc3)ccc2c1=O,i,i,i,47,i
Cn1nnnc1SCC(=O)N1CCN(C(=O)c2ccco2)CC1,-38,i,i,i,i
Cc1nc2ccccc2n1CC(O)COc1ccc(Br)cc1 (configuration not stated),i,i,i,i,i
Cc1ccccc1C(=O)Nc1ccc(S(=O)(=O)N2CCC(c3nc4ccccc4s3)CC2)cc1,i,i,i,i,nt
N=c1ccn2c(n1)OC1C(O)[C@@H](CO)O[C@H]12 (some centres not stated),i,i,i,nt,nt
CN1CCN(c2ccc(S(=O)(=O)N3CCCCC3)cc2NC(=O)CSCc2ccccc2)CC1,i,i,i,i,i
CC1(C)N=C(N)N=C(N)N1c1ccc(OCCCOc2ccccc2)c(Cl)c1,i,i,i,i,i
COCCNCCCCSc1ccc(Cl)cc1,i,i,i,i,-59
SMILES,D1 antagonist,D1 ag,D1 potentiator,D3 ag,DRD3 antagonist
COc1cc([C@@H]2c3cc4c(cc3C(O[C@@H]3O[C@@H]5COC(c6cccs6)O[C@H]5[C@H](O)[C@H]3O)C3COC(=O)[C@@H]32)OCO4)cc(OC)c1O (some centres not stated),nt,nt,nt,i,nt
CCC(CC)C(=O)Nc1ccc2nc(SCC(=O)N3CCCC3)sc2c1,i,i,i,i,nt
Cc1ccccc1C(=O)N(Cc1sccc1C)C1CCS(=O)(=O)C1 (configuration not stated),i,i,i,i,nt
O=C(NCCN1CCN(c2cccc(Cl)c2)CC1)c1ccc(CSc2nc3ccncc3[nH]2)cc1,-48,i,i,49,i
O=C(CSc1n[nH]c(=O)n1C1CC1)Nc1cc(Cl)ccc1Oc1ccccc1,i,i,i,31.8,i
CC(=O)c1cccc(NC(=O)c2sc(-n3nc(C)c(CCC(C)C)c3C)nc2C)c1,i,i,i,i,nt
CCn1c(=NC(=O)c2ccc(S(=O)(=O)N3CCCCC3)cc2)sc2cccc(OC)c21,i,i,i,i,nt
Cc1cc(C)cc(NC(=O)NCCn2nnc3cc(S(=O)(=O)N(C)C)ccc32)c1,i,i,i,i,nt
COc1cc(CN2CCC(C(=O)NC(c3ccc(-c4ccccc4)cc3)c3cnccn3)CC2)cc(OC)c1 (configuration not stated),nt,nt,nt,i,-53.6
COc1ccc(CCNC(=S)Nc2cccc(C)c2C)cc1,-31,i,i,i,i
O=C1C=C(c2ccc(F)cc2OCc2ccccc2)C[C@@H](c2ccc(F)cc2)C1,nt,i,i,42.3,i
COc1ccc(N=Cc2c(O)c3ccccc3n2C(C)=O)cc1,i,119,i,i,i
CCc1cc(C(=O)NNC(=O)CCN2CCN(c3ccccc3)CC2)sc1C,i,i,i,i,-63.0
Cc1ccc(Cl)cc1N1CCN(C(=O)c2cn(C)c3ccc(S(=O)(=O)N4CCCC4)cc3c2=O)CC1,i,i,i,i,nt
CCn1nc(NS(=O)(=O)c2ccccc2)c2cc3ccc(C)cc3nc21,i,i,i,i,-63
Cc1ccc(-c2nn(-c3ccc(F)cc3)c3c2cnc2cc(F)c(F)cc23)cc1,i,i,i,i,nt
CCCn1cnc2c(c1=O)c1nc3ccccc3nc1n2CCc1ccccc1,i,i,i,i,-53
CC(C)C(NC(=O)c1ccc(F)cc1)C(=O)N1CCC1 (configuration not stated),-37,i,i,i,i
COc1ccc(OC)c(CCNC(=O)c2c(C)nn(-c3ccc(F)cc3)c2-n2cccc2)c1,i,i,i,i,nt
COC(=O)C1CCN(Cc2nnc(-c3ccccc3)o2)CC1,i,i,i,81.1,i
Cc1cccc(NC(=S)NC2CCSc3ccccc32)c1 (configuration not stated),-33,i,i,i,i
Oc1cccc2ccc(/C=C/c3ccccc3Cl)nc12,i,i,i,i,-176
COc1ccc(-n2c(O)c(C=Nc3ccccc3)c3ccccc3c2=O)cc1,i,i,i,i,i
O=C(NCc1cccc(Br)c1)c1cccn1-c1nnc(N2CCCCC2)s1,i,i,i,i,nt
CCCCc1nn2c(=O)cc(COC(=O)c3ccccc3C)nc2s1,i,i,i,i,nt
O=[N+]([O-])/C=C\c1ccc(N2CCCC2)c(F)c1,i,127,i,i,i
Cc1ccc(C(=O)Nc2cccc(C(=O)O)c2)cc1S(=O)(=O)N1CCCC1,-40,i,i,i,nt
COc1cc(NC(=O)CC(c2cccs2)N2Cc3ccccc3C2=O)cc(OC)c1OC (configuration not stated),i,i,i,i,nt
Cc1ccccc1OCC(O)CNCCOc1ccc(C(N)=O)cc1 (configuration not stated),nt,nt,nt,i,nt
CCCCNc1c(-c2cccc(-c3ccc(OC)cc3)c2)nc2cc(C)ccn12,nt,nt,nt,i,i

# High-throughput results as filed in PubChem BioAssay.
